We go through eleven molecules from PubChem BioAssay (NCATS).

Records with an inconclusive call do not appear. Activity calls are given as the source filed them. Calls come from the whole dose curve; as a rule, active = well fitted inhibition curve with a large enough effect; inconclusive = small, poorly fitted or top-dose-only effect; inactive = flat fitted curve, though single readings scatter.
% is set by controls: 0 for no effect and ±100 for the full control effect; potency is the fitted concentration of half-maximal effect.

The assay relates to KB-3-1. Kind of assay: Cytotoxic Profiling of Annotated Libraries Using Quantitative High-Throughput Screening (AID 1296008). Note: nearly all actives have a fitted effect of over 60% in size. The note with it: Five cell lines viability, CellTiter-Glo ATP luminescence, 48-72 h; max response: hits give low values. The gist of the method: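 Cells exposed to compounds for 48 or 72 hr at 37 degrees Celsius. Viability read as ATP-coupled luminescence with CellTiter-Glo after 10 min at room temperature.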
In general terms: Cellular ATP, detected with luciferase, serves as a proxy for viable cell number.
In the case of `CCCCC1CCN(CCCC(=O)c2ccccc2C)CC1`, the max response is -21.4% (inactive). Same read-out and setting: the value for `CC12CCC(OC3OC(CO)C(O)C(OC4OC(CO)C(O)C(O)C4O)C3O)CC1CCC1C2CCC2(C)/C(=C3/COC(=O)C3)CCC12O` (stereo unspecified) was -0.791% (inactive).

For the molecule `NCc1c[nH]c(=S)n1[C@@H]1CCc2c(F)cc(F)cc2C1`, the max response was -4.38% (inactive). Same read-out and setting: the value for `C[C@@H]1C(=O)O[C@H]2C[C@]34[C@H]5C[C@@H](C(C)(C)C)[C@]36[C@@H](OC(=O)[C@H]6O)O[C@]4(C(=O)O5)[C@]21O` was -3.28% (inactive).

For `CC(C)(C)c1ccc(S(=O)(=O)NCc2ccc(C(=O)Nc3cccnc3)cc2)cc1`, the Potency was 731 nM (active). As for `COCCOc1ccc(N2CCN(CCn3ncc4c3nc(N)n3nc(-c5ccco5)nc43)CC2)cc1`, the max response is -29.2% (inactive). Still for that read-out and setting: the value for `CCOCc1nc2c(N)nc3ccccc3c2n1CC(C)(C)O` was -7.57% (inactive).

In the case of `CC[C@H](C)[C@H](NC(=O)[C@H]([C@@H](C)CC)N(C)C(C)=O)C(=O)N[C@H](C(=O)N[C@@H](CC(C)C)C(=O)[C@@]1(C)CO1)[C@@H](C)O`, the Potency was 32.6 nM (active). For `COC(=O)[C@H](O)[C@H]1C(C)(C)[C@H](OC(=O)C(C)C)[C@@]2(O)C(=O)[C@]1(C)C1CC[C@]3(C)C(CC(=O)O[C@H]3c3ccoc3)[C@]13O[C@@H]32` (stereo partly specified), the molecule was classed as inactive. Take `COc1ccc([C@@H]2OC[C@H]3[C@@H]2CO[C@@H]3c2ccc(OC3OC(CO)C(O)C(O)C3O)c(OC)c2)cc1OC` (stereo partly specified): the max response was 8.67% (inactive).

With `CC1=C(CCC(C)O[C@@H]2O[C@H](CO)[C@@H](O)[C@H](O)[C@H]2O)C(C)(C)CCC1=O` (stereo partly specified), the max response was 8.72% (inactive).
